Some test systems named below: DU-145 prostate; K-562 leukemia; MALME-3M melanoma; MDA-MB-231 breast; RXF 393 renal; SF-268 CNS; SF-295 CNS; SF-539 CNS; UACC-257 melanoma; M14 melanoma; HCT-15 colon; HT29 colon; SNB-75 CNS; SNB-19 CNS; U251 CNS; PC-3 prostate; SK-MEL-5 melanoma; UACC-62 melanoma; LOX IMVI melanoma; SK-MEL-28 melanoma.
Assay in all cases: NCI-60 one-dose screen, 48 h (100 = growth as untreated, 0 = no growth, -100 = all killed)
Settings in all cases: 10 µM unless noted

About 83,000 compounds went through this panel and 20% of them were active in at least one assay; those are over-represented in the sample as a whole.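 Method: cells in 96-well plates; compound added at one concentration; 48 h incubation; percent growth measured; values under 10 scored active.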 Values without a mark were called inactive. Active and inactive are the calls of the source.

Regarding `O=S(=O)(NCCCNc1nccc(-c2c(-c3ccc(F)c(O)c3)nc3occn23)n1)c1ccccc1`, the growth in the experiment with DU-145 prostate was 90.5%; in the experiment with K-562 leukemia, 56.8%; with MALME-3M melanoma, -0.289% (active); in the experiment on MDA-MB-231 breast, 57.7%; with RXF 393 renal, 70.9%; in the experiment with SF-268 CNS it was 97.3%. For the same compound, the growth was 104% in the experiment with SF-295 CNS; 105% in the experiment with SF-539 CNS; 29.1% in the experiment with UACC-257 melanoma; 17.2% in the experiment on M14 melanoma; 103% in the experiment with HCT-15 colon; 73.6% in the experiment on HT29 colon. Moreover, the growth was 96.8% in the experiment with SNB-75 CNS; 113% in the experiment on SNB-19 CNS; 99.7% with U251 CNS; 79.1% in the experiment with PC-3 prostate; 63% with SK-MEL-5 melanoma; 10.7% in the experiment on UACC-62 melanoma. Moreover, the growth was 39.6% in the experiment on LOX IMVI melanoma and 24.7% in the experiment on SK-MEL-28 melanoma.

On to `Cc1ccc(Sc2nnc(/N=C3\C(=O)Nc4ccccc43)s2)cc1`, for which the growth in the experiment on DU-145 prostate is 114%; with K-562 leukemia, 95.5%; in the experiment on MALME-3M melanoma, 102%; in the experiment with MDA-MB-231 breast it was 104%; in the experiment on RXF 393 renal, 120%; in the experiment with SF-268 CNS it was 98.9%. The growth in the experiment on SF-295 CNS was 105%; in the experiment with SF-539 CNS, 101%; in the experiment on UACC-257 melanoma, 94.2%; in the experiment on M14 melanoma it was 101%; in the experiment on HCT-15 colon, 105%; with HT29 colon, 111%. Moreover, the growth with SNB-75 CNS is 87.5%; with SNB-19 CNS, 101%; with U251 CNS, 97.4%; in the experiment on PC-3 prostate, 99.7%; in the experiment on SK-MEL-5 melanoma it was 107%; with UACC-62 melanoma, 103%. Besides, the growth in the experiment on LOX IMVI melanoma was 97.8%; in the experiment on SK-MEL-28 melanoma, 105%.

On to `O=C1Nc2ccccc2[C@]12CC(c1ccccc1)=NN2`, for which the growth in the experiment with DU-145 prostate is 74.5%; in the experiment with K-562 leukemia it was 21.8%; in the experiment on MALME-3M melanoma, 37.2%; in the experiment on MDA-MB-231 breast, 53.4%; in the experiment with RXF 393 renal, 73.3%; in the experiment with SF-268 CNS, 47.5%. The growth was 45.6% with SF-295 CNS; 28.4% in the experiment on SF-539 CNS; 67.8% with UACC-257 melanoma; 25.8% in the experiment on M14 melanoma; 31.6% in the experiment on HCT-15 colon; 15.8% in the experiment with HT29 colon. Also, the growth in the experiment on SNB-75 CNS was 62.2%; with SNB-19 CNS, 52.7%; in the experiment on U251 CNS, 38.9%; in the experiment on PC-3 prostate it was 38.5%; with SK-MEL-5 melanoma, 30.2%; in the experiment on UACC-62 melanoma, 19.5%. Besides, the growth in the experiment with LOX IMVI melanoma was 40.2%; with SK-MEL-28 melanoma, 59.2%.

Regarding `CS(=O)(=O)Nc1cc(-c2ccc3ncnc(Nc4c(Cl)ccc5c4OCO5)c3c2)cnc1Cl`, the growth was 6.12% (active) in the experiment with DU-145 prostate; 13.6% in the experiment with K-562 leukemia; -29% (active) in the experiment with MALME-3M melanoma; 1.01% (active) in the experiment with MDA-MB-231 breast; -45.8% (active) in the experiment on RXF 393 renal; -21.5% (active) in the experiment on SF-268 CNS. In addition, the growth in the experiment on SF-295 CNS was -29.8% (active); in the experiment with SF-539 CNS, -36.9% (active); in the experiment with UACC-257 melanoma, -3.47% (active); in the experiment with M14 melanoma, -9.85% (active); in the experiment on HCT-15 colon it was -18% (active); with HT29 colon, -12.9% (active). The growth in the experiment with SNB-75 CNS is -19.5% (active); in the experiment with SNB-19 CNS it was -4.15% (active); in the experiment with U251 CNS, -30.4% (active); with PC-3 prostate it was 2.75% (active); in the experiment on SK-MEL-5 melanoma, -93% (active); in the experiment on UACC-62 melanoma, -52% (active). In addition, the growth with LOX IMVI melanoma was -51.2% (active); with SK-MEL-28 melanoma it was -6.42% (active).

In the case of `C=CCn1cc(-c2nc3ccccc3s2)c2cc(-c3ccc4c5c(cccc35)C(=O)N(N)C4=O)ccc21`, the growth was 110% in the experiment with DU-145 prostate; 107% in the experiment on K-562 leukemia; 101% with MALME-3M melanoma; 83.1% in the experiment with MDA-MB-231 breast; 106% in the experiment on RXF 393 renal; 89.5% with SF-268 CNS. Besides, the growth was 99.1% with SF-295 CNS; 101% in the experiment on SF-539 CNS; 104% with UACC-257 melanoma; 94.5% in the experiment with M14 melanoma; 98% in the experiment with HCT-15 colon; 105% in the experiment with HT29 colon. The growth is 85.1% in the experiment with SNB-75 CNS; 97.2% in the experiment on SNB-19 CNS; 104% in the experiment on U251 CNS; 88.2% in the experiment on PC-3 prostate; 96.5% in the experiment with SK-MEL-5 melanoma; 86.9% with UACC-62 melanoma. Besides, the growth was 95.9% in the experiment on LOX IMVI melanoma and 109% with SK-MEL-28 melanoma.

Consider `N#Cc1c(-c2ccc(Cl)cc2)nc(SCC(=O)NC2=NN=C(c3ccccc3)CS2)[nH]c1=O`, for which the growth in the experiment on DU-145 prostate is 105%; with K-562 leukemia, 42.4%; with MALME-3M melanoma, 75%; in the experiment on MDA-MB-231 breast it was 78.1%; with RXF 393 renal, 84.5%; in the experiment on SF-268 CNS, 91.4%. The growth with SF-295 CNS was 107%; in the experiment with SF-539 CNS it was 91.4%; in the experiment on UACC-257 melanoma, 84%; in the experiment on M14 melanoma, 72.3%; in the experiment with HCT-15 colon it was 72.4%; in the experiment on HT29 colon it was 104%. In addition, the growth in the experiment on SNB-75 CNS was 80.5%; in the experiment on SNB-19 CNS it was 85.8%; in the experiment with U251 CNS, 77.3%; in the experiment on PC-3 prostate it was 78.6%; in the experiment on SK-MEL-5 melanoma, 84.2%; in the experiment with UACC-62 melanoma, 75.1%. The growth was 69.5% in the experiment with LOX IMVI melanoma and 76.3% in the experiment with SK-MEL-28 melanoma.

On to `COc1cc(CNC(=O)/C=C/C=C/c2ccc3c(c2)OCO3)ccc1OCc1cn(-c2ccc(C)c(C)c2)nn1`, for which the growth in the experiment with DU-145 prostate was 85.9%; with K-562 leukemia, 68.6%; with MALME-3M melanoma, 75.1%; in the experiment on MDA-MB-231 breast, 78.7%; in the experiment with RXF 393 renal, 47.6%; with SF-268 CNS, 107%. For the same compound, the growth in the experiment on SF-295 CNS was 94.8%; in the experiment on SF-539 CNS it was 55.8%; with UACC-257 melanoma, 65%; with M14 melanoma it was 61.4%; with HCT-15 colon it was 81.3%; in the experiment on HT29 colon, 91.6%. In addition, the growth is 88.4% in the experiment on SNB-75 CNS; 79.5% in the experiment on SNB-19 CNS; 86.3% with U251 CNS; 75.1% with PC-3 prostate; 81.7% in the experiment with SK-MEL-5 melanoma; 56.9% in the experiment with UACC-62 melanoma. For the same compound, the growth with LOX IMVI melanoma was 88.1%; with SK-MEL-28 melanoma, 54.1%.

The values are drawn from PubChem BioAssay (NCI).
